Records with an inconclusive call do not appear. A number with no mark means an inactive call. The source made the active and inactive calls. Calls follow the shape of the dose curve; as a rule, active = well fitted cell-killing curve with a large enough effect in the repeat runs; inconclusive = weak or mixed curves, or effect the other way; inactive = no such curve, though single readings can be large or run the other way.

This is an account of results in PubChem BioAssay (Tox21).
% is scaled to controls: 0 for no effect and ±100 for the full control effect; potency is read from the fitted curve at half-maximal effect.

The test is described as follows: qHTS assay to identify small molecule agonists of the RXR signaling pathway - cell viability counter screen (AID 1159529). Also: nearly all actives have a fitted effect of over 50% in size.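 As to activity change, negative = cytotoxicity: HEK 293T cells carrying an RXR-alpha UAS beta-lactamase reporter.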 Conditions: RXR-alpha-bla HEK293T viability, CellTiter-Glo, 16 h; series mostly up to 76.8 µM; activity change, negative = cytotoxicity: at the top concentration. The essentials: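 RXR-alpha-UAS-bla HEK 293T cells in medium with 2% charcoal-stripped FBS were preincubated 5 hr, then exposed to compounds for 16 hr at 37 C. Viability was read as CellTiter-Glo luminescence after 30 min at room temperature.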
For `C=CCN1CCc2nc(N)sc2CC1`, the “activity change, negative = cytotoxicity” value is -1.18% [at 35.3 µM]. Still for that read-out and setting: for `O=C(O)Cc1c(Cl)ccc(Cl)c1Cl` the value was 0.422%; for `CCCCCCCCCCCCCC(=O)OCC`, 3.21%; for `CC(=O)OCC(=O)[C@@]1(O)CC[C@H]2[C@@H]3CCC4=CC(=O)C=C[C@]4(C)[C@H]3[C@@H](O)C[C@@]21C`, 8.79% [at 35.3 µM]. As for `Cc1cc(N)no1`, the “activity change, negative = cytotoxicity” value was 5.15%. For the compound `O=c1c(O)c(O)c1=O`, the “activity change, negative = cytotoxicity” value was 3.01%. The same measure, in the same setting: the result for `CC/C=C/CCCCCCCCCCOC(C)=O` reads 1.25%. For the compound `N=C(N)N`, the “activity change, negative = cytotoxicity” value is 6.35% [at 35.3 µM]. Still for that read-out and setting: the result for `CC(=O)Oc1ccc(C(C)=O)cc1` reads 15.8%; that for `CC(=O)c1c(C)cc(C(C)(C)C)cc1C`, 0.635%.

For `CN(C)CCc1c[nH]c2ccc(C[C@H]3COC(=O)N3)cc12`, the “activity change, negative = cytotoxicity” value is 2.08% [at 35.3 µM]. The same measure, in the same setting: the result for `O=C(O)/C=C(\CC(=O)O)C(=O)O` reads 0.236% [at 35.3 µM]; that for `CC(C)(O)c1ccc(C(C)(C)O)cc1`, 6.39%.

Turning to `Nc1cc(S(=O)(=O)O)ccc1O`, the “activity change, negative = cytotoxicity” value was 1.93%. On the same count and under the same terms, for `CC(=O)Nc1ccc(S(=O)(=O)Nc2cc(C)on2)cc1` the value was 6.78% [at 35.3 µM]; for `CC(O)CCCCn1c(=O)c2c(ncn2C)n(C)c1=O` (stereo not drawn), 6.11% [at 35.3 µM].

Turning to `CCC(C)c1nccnc1OC` (stereo not drawn), the “activity change, negative = cytotoxicity” value is 17.7%. With `CN(C)c1cc(NC(=O)CNC(C)(C)C)c(O)c2c1C[C@H]1C[C@H]3[C@H](N(C)C)C(=O)C(C(N)=O)=C(O)[C@@]3(O)C(=O)C1=C2O`, the “activity change, negative = cytotoxicity” value was 1.39% [at 35.3 µM]. As to `CC1(C)CC(N)CC(C)(C)N1`, the “activity change, negative = cytotoxicity” value is 1.3%. Consider `C/C=C(\C)C(=O)OC/C=C(\C)CCC=C(C)C`, for which the “activity change, negative = cytotoxicity” value was 0.723%. On the same count and under the same terms, the result for `COC(=O)c1cc(Cl)c(NC(C)=O)cc1OC` reads 0.0324% [at 35.3 µM]; that for `O=C(c1ccccc1)c1cccc(O)c1`, 14.4%; that for `C=C(C)C(=O)OCCCC`, -2.91%. As to `CN(C)CCc1c[nH]c2ccc(CS(=O)(=O)N3CCCC3)cc12`, the “activity change, negative = cytotoxicity” value is 0.573% [at 35.3 µM]. `Cc1ccc(O)c([N+](=O)[O-])c1`: the Potency was 24.8 µM (active). As to `C[C@]12C=CC(=O)C=C1[C@@H](F)C[C@@H]1[C@@H]2[C@@H](O)C[C@@]2(C)[C@H]1CC[C@]2(O)C(=O)CO`, the “activity change, negative = cytotoxicity” value is -1.85% [at 35.3 µM].

For `Cc1ccccc1OCC(=O)O`, the “activity change, negative = cytotoxicity” value was -0.0412%. In the case of `Cc1ccc(N)nc1`, the “activity change, negative = cytotoxicity” value is -4.44%. As to `Cc1cc(C)c(C)c(C)c1`, the “activity change, negative = cytotoxicity” value was -0.18%. Same read-out and setting: for `CCCC(=O)OC` the value was 13.7%; for `O=S(=O)(O)c1ccc(Cl)cc1`, -0.0291%; for `CN(C)c1ccncc1`, -2.55%.

For `CC(O)C(CO)C(C)O` (stereo not drawn), the “activity change, negative = cytotoxicity” value was 12.6%. On the same count and under the same terms, for `CC1(C)S[C@@H]2[C@H](NC(=O)Cc3ccccc3)C(=O)N2[C@H]1C(=O)O` (tested in a mixture with another compound) the value was 9.82% [at 35.3 µM]; for `CN1CCN(C(=O)C2CCCCC2)CC1`, 3.07% [at 35.3 µM]; for `C=CCCCCCCCCCCCCCC`, -3.45% [at 15.8 µM]. As for `CC(C)(C)C(=O)CCc1ccc(Cl)cc1`, the “activity change, negative = cytotoxicity” value was 12.3%. On the same count and under the same terms, the result for `CCCc1ncc(C(=O)O)s1` reads -0.0722% [at 35.3 µM].
